Assay outcomes: PubChem BioAssay, The Scripps Research Institute Molecular Screening Center
PAFAH2 inh: inhibitors of human PAFAH2; Q99487; recombinant PAFAH2, FP-rhodamine activity probe, fluorescence polarization; inhibition, % at 3.39 µM; actives 0.99% (n = 340,000); AID 492956;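 active = inhibition above the mean over all tested compounds plus 3 SD, cut at about 30% in these data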;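 also: inhibitors block probe labeling of enzyme so polarization drops; 0% = enzyme with DMSO and 100% = wells lacking PAFAH2 protein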
PME-1 inh: blocks human protein phosphatase methylesterase 1. Q9Y570. recombinant PME-1, FP-Rh probe fluorescence polarization. inhibition, % at 5.9 µM. actives 0.53% (n = 320,000). AID 2130;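 active = inhibition above the campaign mean of all compounds plus 3 SD, cut at about 26% in these data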;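 also: competitive labeling of PME-1 active site by serine hydrolase directed probe; 0% = PME-1 with DMSO and 100% = wells lacking PME-1 enzyme; inhibitors block probe labeling so polarization falls and inhibition rises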
Target sequence (Q9Y570 whole entry, looked up): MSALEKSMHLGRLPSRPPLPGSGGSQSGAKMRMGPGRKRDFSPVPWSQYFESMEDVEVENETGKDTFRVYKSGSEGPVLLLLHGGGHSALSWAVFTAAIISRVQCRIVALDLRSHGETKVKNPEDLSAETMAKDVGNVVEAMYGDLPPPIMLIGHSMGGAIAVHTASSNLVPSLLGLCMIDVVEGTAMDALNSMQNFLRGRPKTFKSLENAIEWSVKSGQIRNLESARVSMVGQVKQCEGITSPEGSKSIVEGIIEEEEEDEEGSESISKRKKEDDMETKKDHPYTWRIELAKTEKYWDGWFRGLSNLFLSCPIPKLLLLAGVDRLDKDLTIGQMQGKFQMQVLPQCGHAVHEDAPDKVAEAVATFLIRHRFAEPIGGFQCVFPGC
Fam108B inh: counter-screen for RBBP9 inhibitors: inhibitors of mouse Fam108B | actives 0.33% (n = 300,000) | inhibition, % at 9.51 µM | recombinant Fam108B, FP-Rh probe fluorescence polarization;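 active = inhibition above the screen mean inhibition plus 3 SD, computed separately per campaign, cut at about 18% in these data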;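 also: inhibitors lower polarization as less probe binds the enzyme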
PAFAH1B2 inh: blocks human PAF acetylhydrolase 1b catalytic subunit 2; P68402; recombinant PAFAH1B2, FP-rhodamine activity probe, fluorescence polarization; inhibition, % at 3.39 µM; actives 1.2% (n = 340,000);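 active = inhibition above the mean of all tested compounds plus 3 SD, cut at about 24% in these data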;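 also: 0% = enzyme with DMSO and 100% = wells lacking PAFAH1B2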
pPAFAH FP inh: inhibitors of human plasma PAF acetylhydrolase (pPAFAH); Q13093; recombinant pPAFAH, FP-rhodamine probe fluorescence polarization; inhibition, % at 3.39 µM; actives 1.5% (n = 330,000);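 active = inhibition above the mean inhibition across the screen plus 3 SD, cut at about 25% in these data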;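 also: inhibitors block binding of the rhodamine activity-based probe so polarization drops; 0% = enzyme with DMSO and 100% = wells lacking pPAFAH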
PAFAH1B3 FP inh: PAFAH1B3 (human) inhibition. Q15102. recombinant PAFAH1B3, FP-rhodamine probe, fluorescence polarization. inhibition, % at 3.39 µM. actives 0.28% (n = 340,000). AID 492972;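 active = inhibition above the screen-wide average of all tested compounds plus 3 SD, cut at about 25% in these data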;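 also: 0% = enzyme with DMSO only and 100% = wells lacking PAFAH1B3 protein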
Target sequence (Q15102 whole entry, looked up): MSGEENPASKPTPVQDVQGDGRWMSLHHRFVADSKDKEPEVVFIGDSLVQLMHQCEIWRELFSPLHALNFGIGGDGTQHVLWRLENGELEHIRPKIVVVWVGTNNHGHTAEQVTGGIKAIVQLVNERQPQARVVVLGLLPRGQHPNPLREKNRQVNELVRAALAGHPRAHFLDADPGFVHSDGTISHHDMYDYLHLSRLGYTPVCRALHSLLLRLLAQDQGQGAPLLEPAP
Active calls of the source: *. Hits are enriched below; roughly 2.9% of the tested compounds scored in any of these assays.

What do the screens show for `O=C(CCN1C(=O)/C(=C/c2ccccc2)SC1=S)N[C@@H](CO)Cc1ccccc1`?
PAFAH2 inh: -5; PME-1 inh: -5; Fam108B inh: -6; PAFAH1B2 inh: 43*; pPAFAH FP inh: 1; PAFAH1B3 FP inh: 3

What do the screens show for `O=C(c1cc(-c2ccco2)on1)N1CCCc2ccccc21`?
PAFAH2 inh: 6; PME-1 inh: -4; Fam108B inh: -1; PAFAH1B2 inh: 2; pPAFAH FP inh: 25*; PAFAH1B3 FP inh: -1

Results for CC(=O)c1nn(-c2cccc(Br)c2)cc1C(=O)c1ccco1 ?
PAFAH2 inh: 5; PME-1 inh: 5; Fam108B inh: -3; PAFAH1B2 inh: -4; pPAFAH FP inh: 25*; PAFAH1B3 FP inh: 8

What do the screens show for `CC1CCN(S(=O)(=O)c2ccc(Br)s2)CC1`?
PAFAH2 inh: -7; PME-1 inh: 2; Fam108B inh: -2; PAFAH1B2 inh: 29*; pPAFAH FP inh: -1; PAFAH1B3 FP inh: -1

Results for Cc1cc(CNC(=O)C2CCC(=O)N(CCc3cccc(F)c3)C2)nn1C (stereo not drawn) ?
PAFAH2 inh: 0; PAFAH1B2 inh: 2; PAFAH1B3 FP inh: 10

What do the screens show for `O=C(O)c1ccc2c(=O)n3c(nc2c1)/C(=C/c1ccc(Cl)cc1Cl)CC3`?
PAFAH2 inh: -4; PME-1 inh: -8; Fam108B inh: -2; PAFAH1B2 inh: 2; pPAFAH FP inh: 1; PAFAH1B3 FP inh: 11

What do the screens show for `CCOC(=O)[C@H]1[C@H]2COc3ccc(Cl)cc3[C@@H]2N2C(=O)c3ccc(Cl)cc3NC(=O)[C@@]12C`?
PAFAH2 inh: -4; PME-1 inh: 2; Fam108B inh: -15; PAFAH1B2 inh: -9; pPAFAH FP inh: 7; PAFAH1B3 FP inh: -6

What do the screens show for `CN(C)S(=O)(=O)c1cccc(N=C2SCCN2Cc2ccccc2)c1`?
PAFAH2 inh: -1; PME-1 inh: 5; Fam108B inh: 3; PAFAH1B2 inh: 2; pPAFAH FP inh: 7; PAFAH1B3 FP inh: 4

Results for CCN(CC(=O)NCc1cccs1)C(=O)c1cccc(S(=O)(=O)Nc2cccc(C)c2)c1 ?
PAFAH2 inh: 7; PME-1 inh: 3; PAFAH1B2 inh: 3; pPAFAH FP inh: 31*; PAFAH1B3 FP inh: 9

What do the screens show for `Cc1cc(Cn2nc(-c3ccccc3)cc2C(=O)NCc2cccc(Br)c2)on1`?
PAFAH2 inh: -44; PME-1 inh: -62; Fam108B inh: -25; PAFAH1B2 inh: -11; pPAFAH FP inh: -19; PAFAH1B3 FP inh: -17

What do the screens show for `Nc1nc2c(c(=O)[nH]1)C(c1ccccc1)C1=C(N2)c2ccccc2C1=O` (stereo not drawn)?
PAFAH2 inh: 18; PME-1 inh: -2; Fam108B inh: 6; PAFAH1B2 inh: 3; pPAFAH FP inh: 8; PAFAH1B3 FP inh: -5

Results for Cc1ccc(S(=O)(=O)Nc2nc(C)c(C(=O)NNS(=O)(=O)c3ccccc3)s2)cc1 ?
PAFAH2 inh: 12; PME-1 inh: -9; Fam108B inh: -2; PAFAH1B2 inh: 29*; pPAFAH FP inh: 7; PAFAH1B3 FP inh: 9

Results for Cc1ccc(N(C(=O)c2ccccc2Cl)C2=NC(C)CS2)c(C)c1 (stereo not drawn) ?
PAFAH2 inh: -3; PME-1 inh: -3; Fam108B inh: 2; PAFAH1B2 inh: 6; pPAFAH FP inh: 1; PAFAH1B3 FP inh: 4

How did CCOC(=O)c1cnc2ccc(C)cc2c1N(C)Cc1ccccc1 do in these assays?
PAFAH2 inh: -6; PME-1 inh: -14; Fam108B inh: 6; PAFAH1B2 inh: 4; pPAFAH FP inh: 25*; PAFAH1B3 FP inh: -4

How did O=C1OC(c2cccs2)=N/C1=C\c1ccc(-c2cccc(Cl)c2)o1 do in these assays?
PAFAH2 inh: 5; PME-1 inh: -6; Fam108B inh: -4; PAFAH1B2 inh: 2; pPAFAH FP inh: 30*; PAFAH1B3 FP inh: 0

How did Cc1cccc(C)c1NC(=O)COC(=O)c1cccc2c1C(=O)c1ccccc1C2=O do in these assays?
PAFAH2 inh: 10; PME-1 inh: 71*; Fam108B inh: -10; PAFAH1B2 inh: -13; pPAFAH FP inh: 4; PAFAH1B3 FP inh: -3

What do the screens show for `CCn1c2ccccc2c2cc(NS(=O)(=O)c3ccc(C)cc3)ccc21`?
PAFAH2 inh: -1; PME-1 inh: 4; Fam108B inh: 0; PAFAH1B2 inh: 0; pPAFAH FP inh: 8; PAFAH1B3 FP inh: 10

How did Cc1ccc(S(=O)(=O)N(C)C)cc1NC(=O)COC(=O)CNC(=O)C12CC3CC(CC(C3)C1)C2 do in these assays?
PAFAH2 inh: -2; PME-1 inh: 3; Fam108B inh: -2; PAFAH1B2 inh: 4; pPAFAH FP inh: 6; PAFAH1B3 FP inh: 3

Results for Cc1c(C(=O)Nc2ccc(C(=O)O)cc2)cnn1C ?
PAFAH2 inh: 3; PME-1 inh: -3; Fam108B inh: 1; PAFAH1B2 inh: 5; pPAFAH FP inh: -3; PAFAH1B3 FP inh: -5

Results for CN(C(=S)Nc1cccnc1)c1ccc(O)cc1 ?
PAFAH2 inh: 4; PME-1 inh: 5; Fam108B inh: 1; PAFAH1B2 inh: -3; pPAFAH FP inh: 29*; PAFAH1B3 FP inh: 8

How did CC1CN(S(=O)(=O)c2cccc(C(=O)OCC(=O)Nc3ccc4c(c3)OCO4)c2)CC(C)O1 (stereo not drawn) do in these assays?
PAFAH2 inh: 67*; PME-1 inh: -2; Fam108B inh: 6; PAFAH1B2 inh: 0; pPAFAH FP inh: 11; PAFAH1B3 FP inh: 1

What do the screens show for `O=C(CCn1nnc2ccccc21)NNC(=O)C1CCCCC1`?
PAFAH2 inh: -1; PME-1 inh: 3; Fam108B inh: -2; PAFAH1B2 inh: 1; pPAFAH FP inh: 25*; PAFAH1B3 FP inh: 4

What do the screens show for `O=C(Nc1ccc(Cl)cc1)Nc1nnc(-c2ccncc2)s1`?
PAFAH2 inh: 4; PME-1 inh: -101; Fam108B inh: 0; PAFAH1B2 inh: -3; pPAFAH FP inh: 1; PAFAH1B3 FP inh: 8

What do the screens show for `CC(C)NC1(C(N)=O)CCNCC1`?
PAFAH2 inh: 3; PAFAH1B2 inh: 5; PAFAH1B3 FP inh: 9

Results for Cc1ccc(C(=O)NCc2ccco2)cc1S(=O)(=O)Nc1cccc(C)c1C ?
PAFAH2 inh: 3; PME-1 inh: 9; Fam108B inh: 1; PAFAH1B2 inh: 5; pPAFAH FP inh: 33*; PAFAH1B3 FP inh: 5

How did COc1ccc(/C=C\C(=O)CC(O)(c2ccccc2)C(F)(F)F)cc1 (stereo not drawn) do in these assays?
PAFAH2 inh: 7; PME-1 inh: -4; Fam108B inh: -3; PAFAH1B2 inh: 30*; pPAFAH FP inh: -3; PAFAH1B3 FP inh: -1

How did CCOc1cc(C(=O)Nc2cc3c(cc2N2CCOCC2)n(C)c(=O)n3C)cc(OCC)c1OCC do in these assays?
PAFAH2 inh: -1; PME-1 inh: 6; Fam108B inh: 3; PAFAH1B2 inh: -5; pPAFAH FP inh: 3; PAFAH1B3 FP inh: 4

How did CC(CCc1ccccc1)NC(=O)COC(=O)c1cccc2ccccc12 (stereo not drawn) do in these assays?
PAFAH2 inh: 26; PME-1 inh: 7; Fam108B inh: 2; PAFAH1B2 inh: 0; pPAFAH FP inh: 4; PAFAH1B3 FP inh: 6

Results for CCc1ccc2nc(SCC(=O)N3CC(=O)Nc4ccccc43)c(C#N)cc2c1 ?
PAFAH2 inh: -4; PME-1 inh: 34*; Fam108B inh: -5; PAFAH1B2 inh: -3; pPAFAH FP inh: 0; PAFAH1B3 FP inh: 4
